# Data published in PubChem BioAssay (EPA / NIEHS).
# Calls of active or inactive are those of the source. Rule for the calls: active = hit-call score of the fitted dose curve at least 0.9, where 1 is the maximum; inactive = score below 0.9.
# Columns and labels:
# Settings in all cases: mRNA level, 48 h; actives raise or lower the signal
# [1] = read-out: ABC Transporter (ABCB11), ABCB11 (gene 8647); assay: LTEA_HepaRG_ABCB11: Life Technologies and Expression Analysis (LTEA) Assay for ABC Transporter (ABCB11) using HepaRG (AID 2283463)
# Outline: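 ABCB11 transcript levels quantified by TaqMan qRT-PCR against three housekeeping genes after 48 h chemical exposure of HepaRG cultures. Concentrations up to 100 uM in half-log steps, 0.5% DMSO vehicle; both induction and suppression scored.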
# [2] = read-out: ABC Transporter (ABCC2), ABCC2 (gene 1244); assay: LTEA_HepaRG_ABCC2: Life Technologies and Expression Analysis (LTEA) Assay for ABC Transporter (ABCC2) using HepaRG (AID 2283464)
# Outline: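 HepaRG, 48 h post-plating; serum-free induction medium; cpd 8-pt, 100 uM top, half-log, 0.5% DMSO, duplicate, 48 h. Readout: ABCC2 mRNA by qRT-PCR, norm. ACTB/GAPDH/POLR2A. Bidirectional fit vs DMSO baseline.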
# [3] = read-out: Broad substrate specificity ATP-binding cassette transporter ABCG2 (Homo sapiens) (UniProt Q9UNQ0); assay: LTEA_HepaRG_ABCG2: Life Technologies and Expression Analysis (LTEA) Assay for ABC Transporter (ABCG2) using HepaRG (AID 2283465)
# Outline: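 ABCG2 transcript was quantified by TaqMan qRT-PCR against three housekeeping genes in HepaRG cells. Cells were treated in duplicate for 48 h across an 8-point half-log series up to 100 uM, with 0.5% DMSO vehicle. Gain or loss versus DMSO was fit.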
# [4] = read-out: ATP-citrate lyase (ACLY), ACLY (gene 47); assay: LTEA_HepaRG_ACLY: Life Technologies and Expression Analysis (LTEA) Assay for ATP-citrate lyase (ACLY) using HepaRG (AID 2283466)
# Outline: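 ACLY mRNA quantified by qRT-PCR on Fluidigm arrays against three housekeeping genes, after 48 h chemical treatment of HepaRG cells (top concentration 100 uM, half-log steps, 0.5% DMSO vehicle). Up- or down-regulation fitted relative to DMSO.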
# [5] = read-out: Peroxisomal acyl-coenzyme A oxidase 1 (ACOX1) gene, ACOX1 (gene 51); assay: LTEA_HepaRG_ACOX1: Life Technologies and Expression Analysis (LTEA) Assay for Peroxisomal acyl-coenzyme A oxidase 1 (ACOX1) gene using HepaRG (AID 2283467)
# Outline: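 ACOX1 transcript levels were quantified by TaqMan qRT-PCR against three housekeeping genes after 48 h chemical exposure of differentiated human HepaRG cells. Exposure used eight half-log steps topping at 100 uM, 0.5% DMSO vehicle, in duplicate. Bidirectional curve fits were made relative to DMSO.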
# [6] = read-out: Alkaline Phosphatase, Placental (ALPP) gene, ALPP (gene 250); assay: LTEA_HepaRG_ALPP: Life Technologies and Expression Analysis (LTEA) Assay for Alkaline Phosphatase, Placental (ALPP) gene using HepaRG (AID 2283468)
# Outline: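 HepaRG, 48 h plating then 48 h dosing, serum-free induction medium, 0.5% DMSO. 8 conc, half-log, max 100 uM, duplicates. Endpoint: ALPP transcript by qRT-PCR, housekeeping-normalized; gain or loss fitted vs DMSO.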
# [7] = read-out: Bcl-2 (BAD) gene, BAD (gene 572); assay: LTEA_HepaRG_BAD: Life Technologies and Expression Analysis (LTEA) Assay for Bcl-2 (BAD) gene using HepaRG (AID 2283469)
# Outline: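 Read-out: qRT-PCR of BAD mRNA, normalized to three housekeeping genes. Human HepaRG cultures got 48 h chemical exposure in 0.5% DMSO, duplicate eight-point half-log series topping at 100 uM. Gain or loss of signal fitted versus DMSO vehicle.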
# [8] = read-out: Bcl-2 (BAX) gene, BAX (gene 581); assay: LTEA_HepaRG_BAX: Life Technologies and Expression Analysis (LTEA) Assay for Bcl-2 (BAX) gene using HepaRG (AID 2283470)
# Outline: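 Cells were thawed, plated for 48 h, moved to serum-free induction medium and dosed for 48 h (highest concentration 100 uM, half-log steps, 0.5% DMSO). Total RNA was then analysed for BAX expression by qRT-PCR.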
# [9] = read-out: adenosine kinase (ADK) gene, ADK (gene 132); assay: LTEA_HepaRG_ADK: Life Technologies and Expression Analysis (LTEA) Assay for adenosine kinase (ADK) gene using HepaRG (AID 2283471)
# Outline: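 ADK expression quantified by qRT-PCR, normalised to three housekeeping genes, after 48 h exposure of HepaRG cells to eight concentrations (top 100 uM, half-log steps, duplicate, 0.5% DMSO). Up- or down-regulation fitted relative to vehicle.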
# [10] = read-out: Alpha-fetoprotein (AFP) gene, AFP (gene 174); assay: LTEA_HepaRG_AFP: Life Technologies and Expression Analysis (LTEA) Assay for Alpha-fetoprotein (AFP) gene using HepaRG (AID 2283472)
# Outline: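 Chemicals were tested on differentiated HepaRG cells for 48 hours at eight concentrations up to 100 uM, with 0.5% DMSO as vehicle. AFP expression was then quantified by qRT-PCR and analyzed for gain or loss relative to DMSO.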
# BCL2L11 (gene 10018) = assay: LTEA_HepaRG_BCL2L11: Life Technologies and Expression Analysis (LTEA) Assay for Bcl-2 (BCL2L11) gene using HepaRG (AID 2283473)
# Outline: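 Read-out is BCL2L11 transcript level by qRT-PCR, normalized to three housekeeping genes and fitted bidirectionally against 0.5% DMSO vehicle. HepaRG cells received chemicals for 48 h in serum-free induction medium, 100 uM down in half-log dilutions.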
# [11] = read-out: Apolipoprotein A-V (APOA5) gene, APOA5 (gene 116519); assay: LTEA_HepaRG_APOA5: Life Technologies and Expression Analysis (LTEA) Assay for Apolipoprotein A-V (APOA5) gene using HepaRG (AID 2283474)
# Outline: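 Readout is APOA5 transcript level by qRT-PCR on Fluidigm dynamic arrays, normalized to three housekeeping genes. HepaRG cultures received chemicals for 48 h at up to 100 uM (half-log steps, 0.5% DMSO), with gain or loss scored relative to DMSO.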
# [12] = read-out: Apoptosis regulator Bcl-2 (Homo sapiens) (UniProt P10415); assay: LTEA_HepaRG_BCL2: Life Technologies and Expression Analysis (LTEA) Assay for Bcl-2 gene using HepaRG (AID 2283475)
# Outline: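 Plated human HepaRG cells are exposed to test chemicals for 48 h across eight concentrations from 100 uM downward in half-log steps (0.5% DMSO). BCL2 expression is then measured by qRT-PCR with housekeeping normalisation and fitted bidirectionally against vehicle.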
# [13] = read-out: Bcl-2 (BID) gene, BID (gene 637); assay: LTEA_HepaRG_BID: Life Technologies and Expression Analysis (LTEA) Assay for Bcl-2 (BID) gene using HepaRG (AID 2283476)
# Outline: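 Cells are plated, cultured 48 h, switched to serum-free induction medium, then dosed 48 h (100 uM top, half-log steps, 0.5% DMSO). RNA is isolated and BID expression read by qRT-PCR.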
# Caspase-3 (Homo sapiens) = Caspase-3 (Homo sapiens) (UniProt P42574); assay: LTEA_HepaRG_CASP3: Life Technologies and Expression Analysis (LTEA) Assay for cysteine-aspartic acid protease (CASP3) using HepaRG (AID 2283477)
# Outline: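 Read-out is CASP3 mRNA level by TaqMan qRT-PCR in human HepaRG cells after 48 h chemical exposure. Eight half-log concentrations topping at 100 uM were tested in 0.5% DMSO; gain or loss was fitted relative to DMSO.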
# [14] = read-out: Cytochrome P450 (CYP24A1), CYP24A1 (gene 1591); assay: LTEA_HepaRG_CYP24A1: Life Technologies and Expression Analysis (LTEA) Assay for Cytochrome P450 (CYP24A1) using HepaRG (AID 2283478)
# Outline: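 HepaRG, 48 h chemical exposure, 8-pt half-log CRC from 100 uM, 0.5% DMSO vehicle, duplicates. Endpoint: CYP24A1 mRNA by Fluidigm TaqMan qRT-PCR, normalized ACTB/GAPDH/POLR2A; gain/loss fit vs DMSO.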
# [15] = read-out: Cytochrome P450 (CYP1A2), CYP1A2 (gene 1544); assay: LTEA_HepaRG_CYP1A2: Life Technologies and Expression Analysis (LTEA) Assay for Cytochrome P450 (CYP1A2) using HepaRG (AID 2283479)
# Outline: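 CYP1A2 transcript induction or loss, quantified by Fluidigm qRT-PCR against three housekeeping genes, was fitted bidirectionally against 0.5% DMSO controls. Human HepaRG cells received eight half-log concentrations from 100 uM over 48 h.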
# [16] = read-out: cysteine-aspartic acid protease (CASP8), CASP8 (gene 841); assay: LTEA_HepaRG_CASP8: Life Technologies and Expression Analysis (LTEA) Assay for cysteine-aspartic acid protease (CASP8) using HepaRG (AID 2283480)
# Outline: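 CASP8 transcript measured by TaqMan qRT-PCR with ACTB/GAPDH/POLR2A normalization, after 48 h chemical exposure of HepaRG cells in serum-free induction medium. Eight concentrations, top 100 uM, half-log steps, 0.5% DMSO vehicle; fits in both directions versus DMSO.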
# [17] = read-out: Cytochrome P450 (CYP2B6), CYP2B6 (gene 1555); assay: LTEA_HepaRG_CYP2B6: Life Technologies and Expression Analysis (LTEA) Assay for Cytochrome P450 (CYP2B6) using HepaRG (AID 2283481)
# Outline: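 HepaRG cells plated 48 h, switched to serum-free induction medium, then dosed 48 h (8 points, half-log from 100 uM, 0.5% DMSO). RNA isolated; CYP2B6 expression measured by qRT-PCR; gain or loss fitted relative to DMSO.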
# [18] = read-out: Cytochrome P450 2C19 (Homo sapiens) (UniProt P33261); assay: LTEA_HepaRG_CYP2C19: Life Technologies and Expression Analysis (LTEA) Assay for CYP2C19 using HepaRG (AID 2283482)
# Outline: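 Transcript levels of CYP2C19 were quantified by qRT-PCR after HepaRG cells were treated for 48 hours with test chemicals up to 100 uM (eight half-log concentrations, 0.5% DMSO vehicle). Gain or loss of signal was fitted relative to DMSO.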
# Chain of Caspase-3 (Homo sapiens) (P42574 whole entry, looked up): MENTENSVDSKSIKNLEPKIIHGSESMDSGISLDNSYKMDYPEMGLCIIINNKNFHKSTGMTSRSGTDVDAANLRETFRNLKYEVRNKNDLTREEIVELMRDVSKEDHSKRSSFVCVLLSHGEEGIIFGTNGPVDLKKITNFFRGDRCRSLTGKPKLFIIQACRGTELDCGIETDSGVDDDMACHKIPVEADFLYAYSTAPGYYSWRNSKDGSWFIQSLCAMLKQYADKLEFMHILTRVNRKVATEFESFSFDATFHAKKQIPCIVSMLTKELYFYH
# Chain of Apoptosis regulator Bcl-2 (Homo sapiens) (P10415 whole entry, looked up): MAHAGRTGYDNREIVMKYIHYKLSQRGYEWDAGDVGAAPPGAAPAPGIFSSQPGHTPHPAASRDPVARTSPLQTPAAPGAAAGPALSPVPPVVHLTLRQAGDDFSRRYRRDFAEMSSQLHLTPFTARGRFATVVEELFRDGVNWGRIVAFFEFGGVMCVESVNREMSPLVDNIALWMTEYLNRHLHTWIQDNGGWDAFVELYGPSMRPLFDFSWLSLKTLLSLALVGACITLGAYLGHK
# Chain of Broad substrate specificity ATP-binding cassette transporter ABCG2 (Homo sapiens) (Q9UNQ0 whole entry, looked up): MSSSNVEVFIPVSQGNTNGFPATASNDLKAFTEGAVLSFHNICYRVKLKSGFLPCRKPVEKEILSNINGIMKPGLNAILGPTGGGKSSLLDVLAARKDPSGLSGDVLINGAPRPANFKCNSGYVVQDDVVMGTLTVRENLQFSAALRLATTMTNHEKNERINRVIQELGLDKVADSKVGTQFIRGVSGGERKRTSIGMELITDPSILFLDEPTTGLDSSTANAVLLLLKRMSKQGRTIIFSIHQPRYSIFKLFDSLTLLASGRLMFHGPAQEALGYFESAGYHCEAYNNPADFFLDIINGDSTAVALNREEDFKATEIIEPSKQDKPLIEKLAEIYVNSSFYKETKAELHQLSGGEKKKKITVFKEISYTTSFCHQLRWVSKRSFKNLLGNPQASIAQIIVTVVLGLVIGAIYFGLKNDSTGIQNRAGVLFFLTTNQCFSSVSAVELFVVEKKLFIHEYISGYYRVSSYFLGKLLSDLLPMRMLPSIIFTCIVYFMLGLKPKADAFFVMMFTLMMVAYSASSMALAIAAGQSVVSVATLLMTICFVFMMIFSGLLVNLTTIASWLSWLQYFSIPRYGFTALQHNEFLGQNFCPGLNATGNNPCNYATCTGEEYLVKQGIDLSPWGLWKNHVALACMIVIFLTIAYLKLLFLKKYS
# Chain of Cytochrome P450 2C19 (Homo sapiens) (P33261 whole entry, looked up): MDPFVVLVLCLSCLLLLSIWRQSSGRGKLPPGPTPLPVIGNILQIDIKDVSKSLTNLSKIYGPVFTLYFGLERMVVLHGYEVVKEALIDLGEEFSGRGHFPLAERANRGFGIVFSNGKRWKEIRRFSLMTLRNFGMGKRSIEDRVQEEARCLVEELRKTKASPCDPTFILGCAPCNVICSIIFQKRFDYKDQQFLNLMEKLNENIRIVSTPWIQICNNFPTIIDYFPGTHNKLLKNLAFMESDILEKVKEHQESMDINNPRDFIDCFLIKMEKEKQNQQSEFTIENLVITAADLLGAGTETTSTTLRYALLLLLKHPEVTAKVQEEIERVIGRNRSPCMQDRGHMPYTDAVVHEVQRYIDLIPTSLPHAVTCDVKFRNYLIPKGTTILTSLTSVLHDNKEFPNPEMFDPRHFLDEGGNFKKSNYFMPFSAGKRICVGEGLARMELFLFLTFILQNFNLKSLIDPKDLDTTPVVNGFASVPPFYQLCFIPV
compound,measurement,setting,value
Oc1ccc2c(c1)-c1ccccc1C2,AC50,[1],25.1 µM (active)
same,outcome,[2],inactive
same,outcome,[3],inactive
same,outcome,[4],inactive
same,outcome,[5],inactive
same,outcome,[6],inactive
same,outcome,[7],inactive
same,outcome,[8],inactive
same,outcome,[9],inactive
same,outcome,[10],inactive
same,outcome,BCL2L11 (gene 10018),inactive
same,outcome,[11],inactive
same,outcome,[12],inactive
same,outcome,[13],inactive
same,outcome,Caspase-3 (Homo sapiens),inactive
same,outcome,[14],inactive
same,AC50,[15],21.4 µM (active)
same,outcome,[16],inactive
same,AC50,[17],50 µM (active)
same,outcome,[18],inactive
CCOC(=O)CC(CC(=O)OCC)(OC(C)=O)C(=O)OCC,outcome,[1],inactive
same,outcome,[2],inactive
same,outcome,[3],inactive
same,outcome,[4],inactive
same,outcome,[5],inactive
same,outcome,[6],inactive
same,outcome,[7],inactive
same,outcome,[8],inactive
same,outcome,[9],inactive
same,outcome,[10],inactive
same,outcome,BCL2L11 (gene 10018),inactive
same,outcome,[11],inactive
same,outcome,[12],inactive
same,outcome,[13],inactive
same,outcome,Caspase-3 (Homo sapiens),inactive
same,outcome,[14],inactive
same,AC50,[15],20.5 µM (active)
same,outcome,[16],inactive
same,outcome,[17],inactive
same,outcome,[18],inactive
CC(C)=CCC/C(C)=C\CO,outcome,[1],inactive
same,outcome,[2],inactive
same,outcome,[3],inactive
same,outcome,[4],inactive
same,outcome,[5],inactive
same,outcome,[6],inactive
same,outcome,[7],inactive
same,outcome,[8],inactive
same,outcome,[9],inactive
same,outcome,[10],inactive
same,outcome,BCL2L11 (gene 10018),inactive
same,outcome,[11],inactive
same,outcome,[12],inactive
same,outcome,[13],inactive
same,outcome,Caspase-3 (Homo sapiens),inactive
same,outcome,[16],inactive
COCCOCCOCCOC,outcome,[1],inactive
same,outcome,[2],inactive
same,outcome,[3],inactive
same,outcome,[4],inactive
same,outcome,[5],inactive
same,outcome,[6],inactive
same,outcome,[7],inactive
same,outcome,[8],inactive
same,outcome,[9],inactive
same,outcome,[10],inactive
same,outcome,BCL2L11 (gene 10018),inactive
same,outcome,[11],inactive
same,outcome,[12],inactive
same,outcome,[13],inactive
same,outcome,Caspase-3 (Homo sapiens),inactive
same,outcome,[14],inactive
same,outcome,[15],inactive
same,outcome,[16],inactive
same,outcome,[17],inactive
same,outcome,[18],inactive
CN(C)c1ccc(N=NS(=O)(=O)O)cc1,AC50,[1],21 µM (active)
same,outcome,[2],inactive
same,outcome,[3],inactive
same,outcome,[4],inactive
same,AC50,[5],12.9 µM (active)
same,outcome,[6],inactive
same,outcome,[7],inactive
same,outcome,[9],inactive
same,outcome,[10],inactive
same,outcome,BCL2L11 (gene 10018),inactive
same,AC50,[11],12.8 µM (active)
same,outcome,[12],inactive
same,outcome,[13],inactive
same,outcome,Caspase-3 (Homo sapiens),inactive
same,outcome,[14],inactive
same,AC50,[15],13.8 µM (active)
same,outcome,[16],inactive
same,outcome,[17],inactive
same,outcome,[18],inactive
CC[C@H](C)C(=O)O[C@H]1C[C@@H](C)C=C2C=C[C@H](C)[C@H](CC[C@@H]3C[C@@H](O)CC(=O)O3)[C@H]21,AC50,[1],50 µM (active)
same,outcome,[2],inactive
same,outcome,[3],inactive
same,AC50,[4],14.8 µM (active)
same,outcome,[5],inactive
same,outcome,[6],inactive
same,outcome,[7],inactive
same,outcome,[8],inactive
same,outcome,[9],inactive
same,outcome,[10],inactive
same,outcome,BCL2L11 (gene 10018),inactive
same,AC50,[11],9.92 µM (active)
same,outcome,[12],inactive
same,outcome,[13],inactive
same,outcome,Caspase-3 (Homo sapiens),inactive
same,outcome,[14],inactive
same,AC50,[15],6.18 µM (active)
same,outcome,[16],inactive
same,outcome,[17],inactive
